# Screening data (PubChem)
# This is a sample that favours compounds with a hit; in the whole collection about 5.7% have one here.
# TGFb inhibitor – blocks TGF-b signaling; Potency, µM (top dose mostly 46.1 µM), inactives show at the top dose activity, negative = inhibition, hits mostly inhibitors; 410,000 compounds, 1.2% hits; AID 588855; HepG2 CAGA-GFP TGF-b/SMAD3 reporter, GFP fluorescence, 18 h; TGF-beta stimulated, 500 pg/mL final; further: potency means the concentration at half of the fitted maximal effect; on the % scale 0 is the no-effect control and ±100 the full control effect; nearly all actives have a fitted effect of over 65% in size
#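 HEPG2 CAGA-GFP cells (1000/well, DMEM with 1% FBS) were pre-incubated 2 h at 37 degrees C, given compound by pin tool, then stimulated with TGF-beta at 500 pg/mL final for 18 h before per-cell GFP fluorescence imaging.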
# IL1B secr inh – blocks inflammasome-driven IL-1 beta release. activity change, % at 57.5 µM. THP-1 LPS/ATP IL-1B secretion, AlphaLISA, 16 h; active compounds read low. 360,000 compounds, 4.7% hits. AID 743279; in the data active means activity change below about -50%; inconclusive means mostly about -30% to -49%; further: on the % scale 0 is the no-effect control and ±100 the full control effect
#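 Secreted IL-1B measured by AlphaLISA bead assay after 16 h compound exposure of THP-1 cells; compounds (final up to 57.5 uM) added 1 h before LPS (250 ng/mL) and ATP (1.25 mM) stimulation; lower signal means less secretion.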
# ATXN viability – reduces viability in counter-screen for ATXN expression inhibitors. S2 cells (HEK-293 line with an ATXN2-luciferase reporter) viability, CellTiter-Fluor protease fluorescence, 24 h. Potency, µM (titrated, usually from 56.7 µM), hits mostly cytotoxic. 400,000 compounds, 0.49% hits; further: potency means the concentration at half of the fitted maximal effect; nearly all actives have a fitted effect of over 40% in size
# ATXN2 expr inh – ATXN2 expression inhibition. HEK-293 ATXN2-luciferase reporter, luminescence, 24 h. Potency, µM (series often up to 57 µM), for inactives: at the highest dose activity change, negative = inhibition, actives largely listed as inhibitors. 360,000 compounds, 0.72% hits. AID 1745845; further: potency means the concentration at half of the fitted maximal effect; on the % scale 0 is the no-effect control and ±100 the full control effect; nearly all actives have a fitted effect of over 55% in size
#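 qHTS (up to 57 uM final) was run with 24 h compound exposure of reporter cells at 37 °C. Each well was multiplexed: SteadyGlo luminescence measured ATXN2-luciferase expression after a fluorogenic Gly-Phe-AFC viability readout (25 uM final).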
# HepG2 tox – counter-screen for TGF-b inhibitors: cytotoxicity in HepG2 cells | HepG2 CAGA-GFP viability, ATP luminescence, 18 h | Potency, µM (highest dose often 46.1 µM), inactives show at the top dose activity change, negative = cytotoxicity, actives largely listed as cytotoxic | 410,000 compounds, 0.76% hits; further: potency means the concentration at half of the fitted maximal effect
#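 CellTiter-Glo luminescence gave cytotoxicity after 18 hours at 37 degrees C. The cells were HepG2 CAGA-GFP in 1% FBS DMEM, stimulated with 500 pg/mL TGF-beta after compound addition. %Activity was normalised to no-cell wells (complete cell-killing) and DMSO (no toxicity), and curves were fitted and classified.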
# * = called active by the depositor; i = inactive; u = inconclusive; x = no result given; [ ] = another dose, or the depositor's remark. Unless noted, the call rests on the fitted dose curve; in most records, active means well fitted curve in the direction sought with a large enough effect; inconclusive means small, poorly fitted or top-dose-only effect, or another doubt; inactive means no such curve, though single readings can be large; an effect the other way counts as inactive or inconclusive.
SMILES,TGFb inhibitor,IL1B secr inh,ATXN viability,ATXN2 expr inh,HepG2 tox
C/C=C1\COC(C(=O)NCCOCCO)(C(F)(F)F)C=C1C=C1CCCCC1 (stereo not drawn),13µM*,x,x,x,-57%
COC(=O)c1c(NC(=O)CC2SC(N)=NC2=O)sc2c1CCC(C(C)(C)C)C2 (stereo not drawn),u,-53*,i,-10%,-82%
NC(=O)c1c(OCc2c(F)cc(Br)cc2F)nsc1NC(=O)NCCCCN1CCCC1,x,x,x,31µM*,x
Cc1nn(Cc2ccc(Cl)cc2)c(C)c1NC(=O)Cn1nc([N+](=O)[O-])c(Cl)c1C,4%,53,i,6%,-5%
CC(C)(C)C(=O)Nc1ccc2nc(SCCOc3ccccc3Cl)sc2c1,-14%,x,i,u,3%
O=C(NCCc1ccccc1)C(=O)NCC(c1cccs1)S(=O)(=O)c1cccs1 (stereo not drawn),9%,x,i,-7%,-20%
Oc1ccc(/C=N/Nc2nccnc2Cl)cc1,0%,0,i,22%,-78%
Cc1ccc2nc(C3CCN(S(=O)(=O)c4ccc5ccccc5c4)CC3)[nH]c2c1,u,-69*,i,u,-20%
CN1CCC=C(C(=O)N2c3ccccc3Sc3ccc(Cl)cc32)C1,u,-93*,u,u,-22%
O=C1C2C3C=CC(C4CC34)C2C(=O)N1/N=C/c1ccc(-c2cccc([N+](=O)[O-])c2)o1 (stereo not drawn),8%,-62*,i,-15%,-20%
COc1ccc(-c2csc(NCc3ccco3)n2)cc1C,u,-52*,u,76%,-34%
CCCCOc1ccc(C(=O)NCCc2sc3nc(-c4ccc(OC)cc4)nn3c2C)cc1,u,x,i,-2%,-10%
Cc1ncc(CO)c(/C=N/Nc2ccc(C(F)(F)F)cn2)c1O,0%,63,i,6.3µM*,-16%
Cc1ccc(-c2cnc(-c3ccncc3)o2)cc1,-7%,0,i,29%,-32%
COc1cc(=O)n2c(c1C(=O)N(C)Cc1nonc1C)CCN(Cc1cc(C)ccc1C)CC2,x,x,i,x,x
CCN(c1cccc(C)c1)S(=O)(=O)c1ccc(-c2cc(C)no2)s1,u,30,u,x,-14%
COc1ccc(CC(=O)NCC(c2ccc(N(C)C)cc2)N2CCOCC2)cc1OC (stereo not drawn),-1%,x,x,x,-3%
CSc1cccc(Nc2cc(C(=O)NCCc3ccc(Cl)cc3)c3ccccc3n2)c1,10µM*,x,i,u,-33%
Cc1cc(C)n(-c2cccc(CN3CCC(CO)(Cc4ccccc4)CC3)c2)n1,-3%,-71*,i,-37%,-30%
CN(C)c1cccc2c(C=C(C#N)C#N)ccc(N(C)C)c12,1%,-95*,i,-8%,3%
c1ccc(N2CCN(c3ccccc3)C2c2ccncc2)cc1,-12%,-69*,i,-3%,-12%
O=C(Cc1ccccc1Cl)Nc1cccc(S(=O)(=O)N2CCCCCC2)c1,-14%,-52*,i,-12%,-1%
FC(F)(F)c1cccc(NC(=S)Nc2ccc(Cl)cc2Cl)c1,u,-71*,i,u,-40%
Oc1ccc(Br)cc1-c1nc2cnccn2c1NC1CCCC1,-28%,-93*,i,-16%,11µM*
Cc1cc(O)c(-c2cc(C(=O)Nc3ccc(S(=O)(=O)N4CCOCC4)cc3)[nH]n2)cc1C,u,-105*,i,u,-42%
SMILES,TGFb inhibitor,IL1B secr inh,ATXN viability,ATXN2 expr inh,HepG2 tox
CCN1C(=O)CSc2ccc(C(=O)NC3CCCCC3)cc21,2%,12,i,1%,-2%
COc1ccc(C(=O)Nc2ccccc2C(=O)N/N=C/c2ccncc2)cc1OC,13%,-20,i,-18%,13µM*
CCCN(C(=O)c1cc2c(=O)oc3ccccc3c2s1)c1ccccc1C,0%,x,i,4%,-1%
CCS(=O)(=O)N1CCN(c2ncnc3sc(C)c(C)c23)CC1,-6%,22,i,-3%,-10%
CC1(C)OC(=O)C2(Cc3ccc(Cl)cc3N3CCCCC32)C(=O)O1 (stereo not drawn),1%,x,x,x,17%
C(=Nc1cnc2ccccc2c1)c1ccncc1,13%,x,x,x,5%
CN1CCc2c(OCc3ccc(F)cc3)cccc2C1=O,17%,-21,i,-12%,-6%
Fc1ccc2[nH]c3c(NCc4ccco4)ncnc3c2c1,u,x,x,x,-46%
COc1cc(C(=O)N2CC(=O)Nc3ccc(C)cc3C2c2ccc(F)cc2)cc(OC)c1OC (stereo not drawn),-1%,x,i,-4%,-23%
CN(CC(=O)N1CCN(Cc2ccccc2)CC1)S(=O)(=O)c1ccc(F)cc1,4%,-5,i,10%,-6%
Clc1ccc(NCc2nnc3n2CCCCC3)cc1,-3%,-2,i,1%,0%
Cc1cccc2c(=O)cc(CSc3ccccc3NC(=O)c3cccc(Cl)c3)[nH]c12,-32%,x,32µM*,-8%,-28%
CCOc1ccc(-c2nc(CSCC(=O)NC3CC3)c(C)o2)cc1,22%,10,i,x,-17%
O=[N+]([O-])c1cccc(-c2ccc(SCc3ccccn3)nn2)c1,-14%,u,i,27%,0%
COc1ccc(CCNCc2ccc(OCc3ccccc3)cc2)cc1,u,-99*,i,-29%,-101%
O=C1c2ccccc2-c2onc3ccc(NCc4ccco4)c1c23,-20%,-97*,14µM*,u,0%
O=C(CN1CCCc2ccccc21)N/N=C/c1ccc(F)cc1F,-5%,-2,i,12%,-3%
O=[N+]([O-])c1cccnc1Sc1ccc(F)cc1,-13%,-12,i,-13%,7.1µM*
NC(c1ccccc1)c1csc(Nc2ccccn2)n1 (stereo not drawn),u,u,u,u,-38%
CC(C)c1ccc(C(CC(=O)c2ccc(Cl)cc2)C(=O)O)cc1 (stereo not drawn),1%,61,u,-21%,-15%
COc1cc(SC)ccc1C(=O)NCCc1c[nH]c2ccccc12,1%,-65*,i,28%,-5%
COc1cc2c(C(=O)N3CCN(c4ccccc4C)CC3)c(C)oc2cc1Br,1%,-73*,i,2%,7%
Cc1cc(C=O)c(C)n1-c1ccc(Oc2ccc([N+](=O)[O-])cn2)cc1,4%,7,i,5%,3%
COc1ccc(C(C(=O)NC2CCCCC2)N(Cc2ccco2)C(=O)c2snc(C(N)=O)c2N)cc1 (stereo not drawn),-25%,-68*,i,-36%,-25%
CCOc1ccccc1NC(=O)C(C)N(c1ccccc1)S(C)(=O)=O (stereo not drawn),7%,x,i,-2%,0%
COCCN1CCc2nc(SCC(=O)Nc3ccc(C)c(Cl)c3)[nH]c(=O)c2C1,-22%,x,i,4%,-26%
